HTR5A ag ctr: counter-screen for OPRM1-OPRD1 agonists: human HTR5A agonism; P47898; HTR5A agonist assay, luminescence, cell-based; activation, % at 9.3 µM; actives 0.61% (n = 340,000); in the data active means activation mostly above about 9.5%, no sharp cut-off; inactive means mostly below about 7.6%;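 further: 0% = cells with vehicle only and 100% = reference agonist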
MOR-DOR ag-1: agonists of human mu-delta opioid receptor heterodimerization; cells, OPRM1-OPRD1 heterodimerization, luminescence; actives 0.3% (n = 340,000); activation, % at 9.3 µM; AID 504326; P35372+P41143;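 further: 0% = vehicle-treated cells and 100% = reference agonist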
OPRM1-OPRD1 inv: inverse agonists of human mu-delta opioid receptor heterodimerization. actives 0.21% (n = 340,000). cell-based MOR-DOR heterodimer luminescence, inverse agonism. inhibition, % at 9.3 µM. P35372+P41143; in the data active means inhibition above about 22%, passing the limit was not always enough;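 further: 0% = cells with DMSO and 100% = wells without cells with DMSO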
HTR5A inv ag: HTR5A inverse agonism, opioid heterodimer counter-screen; AID 504634; HTR5A cell line, luminescence; actives 0.083% (n = 340,000); inhibition, % at 9.3 µM; in the data active means inhibition mostly above about 23%, no sharp cut-off; inactive means mostly below about 18%;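 further: 0% = cells with DMSO and 100% = no-cell wells with DMSO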
m5-HT2A agonist: agonists of mouse serotonin 5-HT2A receptor (HTR2A); P35363; CHO-K1 mHTR2A beta-arrestin complementation, luminescence; percent of 30 µM serotonin response; activation, % at 7.6 µM; actives 0.66% (n = 360,000); AID 624169;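 active means activation above a run cutoff, the mean activation of all tested compounds plus 3 SD, cut at about 14% in these data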;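 further: 0% = plate median of compound wells and 100% = 30 µM serotonin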
MOR-DOR ag-2: opioid heterodimer agonism, HTR5A counter-screen; shares compounds with HTR5A ag ctr; actives 13% (n = 800); U2OS counter-screen cells, complementation luminescence, 3 h; activation, % at 9.3 µM
HTR5A ag conf: HTR5A (human) agonism, confirmation; shares compounds with HTR5A ag ctr; HTR5A agonist cell assay, luminescence; activation, % at 9.3 µM; actives 17% (n = 800); AID 504915; in the data active means activation above about 17%;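 further: 0% = cells with vehicle only and 100% = full reference agonist response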
* hit, by the source's call; x = no result shown. A selection: hits, their analogues and other compounds. The true share with any hit is near 1.6%. Unless noted, no stated cut-off is given here; in the data, active means activation above about 18%; inactive means the rest.

SMILES	HTR5A ag ctr	MOR-DOR ag-1	OPRM1-OPRD1 inv	HTR5A inv ag	m5-HT2A agonist	MOR-DOR ag-2	HTR5A ag conf
COc1ccc2[nH]c3c(c2c1)CCNC3c1ccc([N+](=O)[O-])o1 (stereo not drawn)	-2	1	-7	7	1	x	x
Clc1ccc(COc2ccccn2)c(Cl)c1	-1	0	2	14	0	x	x
CN(C)Cc1nc2ccccc2c(=O)n1Cc1nc(-c2cc3ccccc3o2)cs1	17*	8	-41	-49	5	6	5
O=C(NN1C(=O)c2ccccc2C1=O)C1CC2CCC1C2 (stereo not drawn)	14*	1	-4	-19	1	0	-1
CC(C)(C)c1ccc(OCC(=O)N2CCN(c3ccccn3)CC2)cc1	15*	0	1	-37	-2	18	17*
Cc1onc(-c2ccccc2Cl)c1C(=O)NCCN1Cc2ccccc2C1=O	29*	2	-12	-77	-2	0	-2
CCN(CC(=O)Nc1ccc(OC)cc1)C(=O)c1ccc2c(c1)NC(=O)CS2	0	-2	15	0	-6	x	x
Cc1cccc2c(=O)n3c(cc12)-c1[nH]c2ccccc2c1CC3	15*	15	-65	-57	1	3	-1
CC(C)(C)C1CCC(=NNC(=O)c2cc3c(s2)CCCC3)CC1 (stereo not drawn)	2	2	-10	-2	-3	x	x
Cn1c(=O)cc(SCC(=O)N2CCN(Cc3ccc4c(c3)OCO4)CC2)c2ccccc21	18*	-3	17	3	-3	2	-2
COc1ccc(C(CNc2ccc(C(F)(F)F)cn2)N(C)C)cc1OC (stereo not drawn)	19*	17	-139	-56	2	0	-5
O=C(Nc1ccccc1-c1nnn(CC(=O)N2CCCc3ccccc32)n1)c1ccc(Cl)cc1	0	-3	14	-21	5	x	x
Cc1nc(NC(=O)/C=C/c2ccccc2)sc1C(=O)Nc1ccc(Cl)cc1	17*	12	-58	-49	4	4	4
COc1cccc(-c2csc(N3CCN(C(=S)Nc4ccccc4)CC3)n2)c1	22*	3	-18	-52	3	-2	-7
Cc1ccccc1N1CCN(Cc2c[nH]c3ccccc23)CC1	-2	5	-27	19	-5	x	x
O=C(Nc1ccccc1C(=O)O)c1ccc2ccccc2n1	26*	-3	13	-66	-1	52*	3
NC(=O)C1CCN(C(=O)c2cc3ccccn3n2)CC1	2	-3	16	-6	-1	x	x
O=C(c1ccc2c(Cl)c3c(nc2c1)CCCC3)N1CCN(c2ccc(F)cc2)CC1	16*	1	-8	-41	-2	5	5
O=C(NCCc1c[nH]c2ccccc12)C(=O)NCC1OCCN1S(=O)(=O)c1ccc(Cl)cc1 (stereo not drawn)	3	0	2	-42	-3	x	x
O=C1C=C(c2ccc(-c3ccccc3)c(F)c2)C[C@@H](c2ccc(F)cc2)C1	5	1	-6	-5	2	x	x
COc1ccc(-n2nc(C(=O)NCC(=O)NCCCN3CC(C)CC(C)C3)c3ccccc3c2=O)cc1Cl (stereo not drawn)	-3	-3	16	8	1	x	x
O=C(COC(=O)c1cc(=O)c2ccccc2o1)Nc1ccc2ccccc2c1	4	-1	4	-15	3	x	x
O=C1NC[C@H](Cc2ccccc2)N(C[C@H]2CCCN2C[C@H](Cc2ccccc2)N2C[C@H](Cc3ccc(O)cc3)N(CC3CCCCCC3)C(=O)C2=O)C1=O	-1	-2	8	3	4	x	x
COc1ccc(C(C)=O)cc1CS(=O)(=O)CC(=O)NCCc1c[nH]c2ccccc12	18*	-1	4	-49	-12	1	5
Cc1cc(O)c(C(C)C)cc1C1(c2cc(C(C)C)c(O)cc2C)OC(=O)c2ccccc21	20*	13	-65	-5	0	6	13
SMILES	HTR5A ag ctr	MOR-DOR ag-1	OPRM1-OPRD1 inv	HTR5A inv ag	m5-HT2A agonist	MOR-DOR ag-2	HTR5A ag conf
c1cncc(-c2nc3ccccn3c2Nc2ccc3c(c2)OCCO3)c1	30*	2	-13	-65	9	1	-3
Cc1cc(C(F)F)nn1CC(=O)N1CCSCC1	16*	-2	10	6	4	1	0
Cc1ccc(-c2nn(C)c(=O)c3ccccc23)cc1CN1CCCCC1	-1	-4	18	9	1	x	x
COc1cc(OC)cc(-c2nc3ccccc3c(=O)n2OC(=O)c2ccccc2C)c1	22*	8	-38	-36	-2	6	12
O=C(NC1=C(Nc2ccc(Cl)cc2)C(=O)c2ccccc2C1=O)c1ccccc1	6	8	-41	11	1	x	x
CC1CCC(CC(=O)O)(C(=O)O)CC1 (stereo not drawn)	-2	-2	12	8	1	x	x
Cc1ccccc1-n1c(C)nnc1SC(C)C(=O)NCC1CCCO1 (stereo not drawn)	-2	-2	10	6	1	x	x
Cc1cc2nc(-c3ccccc3)c(CC(C)(C)C)n2c(C)c1Br	x	x	x	x	2	x	x
COc1ccc2[nH]c3c(c2c1)CCNC3C1CC=C(C)CC1 (stereo not drawn)	34*	1	-7	-51	-1	5	51*
CC(C(=O)N1CCCc2ccccc21)N1C(=O)c2ccccc2C1=O (stereo not drawn)	-4	-3	13	11	-2	x	x
COc1ccc([C@@H]2C[C@@H](c3ccccc3)Oc3cc(C)cc(C)c32)cc1	25*	0	1	-68	-3	3	2
CS(=O)(=O)c1ccc(NC(=O)C2CCCN(C(=O)c3ccc(Cl)cc3)C2)cc1 (stereo not drawn)	19*	-2	6	-47	3	6	4
CC(=O)C(=Cc1cn(-c2ccccc2)nc1-c1ccccc1)C(C)=O	-3	1	-7	7	-2	x	x
CC(C)(C)NC(=O)NC(=O)COC(=O)COc1ccc2c(c1)CCC2	20*	6	-36	-54	4	10	4
COc1ccc(/C=N/NC(=O)c2ccn[nH]2)cc1COc1ccc(Cl)cc1Cl	26*	7	-44	-67	-3	1	-1
COc1ccc(OC)c(CCNC(=O)C(C)n2nc(C)c3c(C)n(-c4ccc(C)cc4)nc3c2=O)c1 (stereo not drawn)	1	-1	4	-2	10	x	x
O=C(N1CCN(c2ccccc2)CC1)C12CC3CC(CC(C3)C1)C2	0	2	-11	-4	2	x	x
NC(=O)C1=C(c2ccccc2)c2ccccc2C1=O	3	-1	3	-9	11	x	x
c1ccc(CCNC2=NCCCS2)cc1	20*	-2	13	-54	1	2	0

Source: PubChem BioAssay (The Scripps Research Institute Molecular Screening Center)
